Where “and” joins values, the source holds several entries; their conditions need not be identical. Equal values may be shown once. Where a name gives a salt, the structure may show the parent alone.
Experiments:
Test in all cases: cell viability relative to vehicle control; higher = less cytotoxic
Conditions in all cases: 10 µM
K562 = tested on: K562
Method in brief: (§1)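 Four leukaemia lines, as CRISPR-edited mutant clones and isogenic wild-type clones, were tested against Selleck bioactive, kinase and epigenetic probe libraries after removal of identity-inconsistent compounds. Cells were exposed to a single 10 µM dose for 48 h, and CellTiter-Glo luminescence was then read. Viability was calculated relative to the on-plate vehicle control.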

MARIMO = tested on: MARIMO
Method in brief: as §1

MOLM14 = tested on: MOLM14
Method in brief: as §1

OCI-AML2 = tested on: OCI-AML2
Method in brief: as §1

Row | Structure (SMILES) | cell viability (K562; SRSF2 genotype: SRSF2 P95H/wt) | cell viability (K562; SRSF2 genotype: SRSF2 wt/wt) | cell viability (MARIMO; SRSF2 genotype: SRSF2 P95H/wt) | cell viability (MARIMO; SRSF2 genotype: SRSF2 wt/wt) | cell viability (MOLM14; SRSF2 genotype: SRSF2 P95H/wt) | cell viability (MOLM14; SRSF2 genotype: SRSF2 wt/wt) | cell viability (OCI-AML2; SRSF2 genotype: P95H/wt) | cell viability (OCI-AML2; SRSF2 genotype: wt/wt)
1 | O=C(O)CCCNC(=O)c1cccnc1 [Pikamilone] | 109% and 105% | 119% | 97.1% | 105% | 99.9% | 106% | 114% | 118%
2 | CCc1cc2c(cc1N1CCC(N3CCOCC3)CC1)C(C)(C)c1[nH]c3cc(C#N)ccc3c1C2=O | 91.7% and 98.6% | 105% | 63.9% | 86.3% | 66.7% | 80.5% | 71.7% | 52.2%
3 | CC1(C)CCC(C)(C)c2cc(NC(=O)c3ccc(C(=O)O)cc3)ccc21 [Tamibarotene] | 94.1% and 91.6% | 90.8% | 93.1% | 99.2% | 88.8% | 98.3% | 37.4% | 61.5%
4 | NC(N)=Nc1nc(CSCC/C(N)=N/S(N)(=O)=O)cs1 [Famotidine (Pepcid)] | 105% and 106% | 109% | 111% | 106% | 103% | 107% | 107% | 107%
5 | CC(ONC(=O)c1cc(C(F)(F)F)cc(C(F)(F)F)c1)C(=O)Nc1ccc(Cl)cc1 (stereo not given) | 78.9% and 81% | 78.8% | 95.5% | 102% | 88.7% | 93.2% | 82% | 90.7%
6 | C=CC(=O)N[C@H]1CCOC[C@H]1Nc1ncc2cc(-c3c(Cl)c(OC)cc(OC)c3Cl)ccc2n1 | 78.2% and 81.3% | 80.2% | 85.8% | 90.5% | 78.8% | 79.8% | 66.8% | 72.7%
7 | CCOC(=O)C1=C(COCCN)NC(C)=C(C(=O)OC)[C@@H]1c1ccccc1Cl [Levamlodipine] | 75.1% and 83.2% | 77% | 72.9% | 75% | 50.3% | 52% | 30.2% | 39.7%
8 | C[C@H](CC[C@@H](O[C@@H]1O[C@H](CO[C@@H]2O[C@H](CO)[C@@H](O)[C@H](O)[C@H]2O)[C@@H](O)[C@H](O)[C@H]1O[C@@H]1O[C@H](CO)[C@@H](O)[C@H](O)[C@H]1O)C(C)(C)O)[C@H]1CC[C@@]2(C)[C@@H]3CC=C4[C@@H](CC[C@H](O[C@@H]5O[C@H](CO[C@@H]6O[C@H](CO)[C@@H](O)[C@H](O)[C@H]6O)[C@@H](O)[C@H](O)[C@H]5O)C4(C)C)[C@]3(C)[C@H](O)C[C@]12C [Mogroside V] | 94.9% and 96.3% | 101% | 92.7% | 104% | 104% | 104% | 103% | 97.7%
9 | NC(=O)Cc1c[nH]c2ccccc12 [Indole-3-acetamide] | 97.9% and 97.4% | 107% | 98% | 100% | 92.9% | 103% | 107% | 115%
10 | Cc1cc(/C=C2/SC(=S)NC2=O)c(C)n1-c1cccnc1 [Optovin] | 85.7% and 83.4% | 85% | 92.2% | 102% | 89.3% | 90.5% | 107% | 97.2%
11 | COC(=O)c1ccc(O)c(C(=O)OC)c1 [Dimetghyl 4-Hydroxyisophthalate] | 100% and 93.1% | 99.4% | 95.2% | 98.7% | 97.3% | 100% | 90% | 96.6%
12 | Cc1nc(N)sc1-c1ccnc(Nc2ccc(N3CCOCC3)cc2)n1 | 59.9% and 67.6% | 64.5% | 40.8% | 44.3% | 5.52% | 4.7% | 9.4% | 13.7%
13 | Clc1ncnc2nc[nH]c12 [6-Chloropurine] | 88.9% and 82.6% | 82.7% | 92.3% | 87% | 88.9% | 90.3% | 83.3% | 87.9%
14 | CC(C)C(=O)Oc1ccc(CO)cc1[C@H](CCN(C(C)C)C(C)C)c1ccccc1 [Fesoterodine Fumarate] | 97.2% and 107% | 102% | 91.7% | 98.4% | 102% | 104% | 113% | 98%
15 | COc1cc2ncnc(Oc3ccc(CC(=O)Nc4cnn(C(C)C)c4)cc3)c2cc1OC | 74.8% and 98.4% | 72.4% | 113% | 107% | 16.1% | 14.1% | 36.1% | 42.4%
16 | CN(C)[C@@H](CCOc1cccc2ccccc12)c1ccccc1 [Dapoxetine hydrochloride (Priligy)] | 65.8% and 82.9% | 73% | 52.7% | 59% | 53.9% | 58.8% | 58.9% | 63.1%
17 | Nc1[nH]cnc2ncnc1-2 [Adenine hydrochloride] | 127% and 120% | 105% | 98.5% | 111% | 105% | 108% | 114% | 118%
18 | COc1c2c(cc3oc(COC4OC(CO)C(O)C(O)C4O)cc(=O)c13)OC(C(C)(C)O)C2 (stereo not given) [Prim-o-glucosylcimifugin] | 83.8% and 84.2% | 88.3% | 84% | 94% | 88.3% | 88.2% | 91.8% | 98.1%
19 | CC(C)(O)CNc1nc(Nc2ccnc(C(F)(F)F)c2)nc(-c2cccc(C(F)(F)F)n2)n1 [AG-221 (Enasidenib)] | 102% and 103% | 103% | 93.1% | 99.8% | 97.8% | 110% | 84.6% | 89.4%
20 | O=C(O)CC1CC(c2ccccc2)=NO1 (stereo not given) | 108% and 104% | 103% | 97% | 110% | 97.4% | 99.7% | 89.5% | 95.5%

Row | Structure (SMILES) | cell viability (K562; SRSF2 genotype: SRSF2 P95H/wt) | cell viability (K562; SRSF2 genotype: SRSF2 wt/wt) | cell viability (MARIMO; SRSF2 genotype: SRSF2 P95H/wt) | cell viability (MARIMO; SRSF2 genotype: SRSF2 wt/wt) | cell viability (MOLM14; SRSF2 genotype: SRSF2 P95H/wt) | cell viability (MOLM14; SRSF2 genotype: SRSF2 wt/wt) | cell viability (OCI-AML2; SRSF2 genotype: P95H/wt) | cell viability (OCI-AML2; SRSF2 genotype: wt/wt)
21 | CC(C)=CCC[C@](C)(O[C@@H]1O[C@H](CO[C@@H]2OC[C@H](O)[C@H](O)[C@H]2O)[C@@H](O)[C@H](O)[C@H]1O)[C@H]1CC[C@]2(C)[C@@H]1[C@H](O)C[C@@H]1[C@@]3(C)CC[C@H](O[C@@H]4O[C@H](CO)[C@@H](O)[C@H](O)[C@H]4O[C@@H]4O[C@H](CO)[C@@H](O)[C@H](O)[C@H]4O)C(C)(C)[C@@H]3CC[C@]12C [Ginsenoside Rb2] | 86% and 89.7% | 84% | 88.4% | 98.1% | 92.2% | 87.7% | 83.2% | 101%
22 | O=C(NCc1ccccc1)c1csc(Nc2ccncn2)n1 [Thiazovivin] | 100% and 101% | 100% | 80.5% | 94.7% | 37.8% | 86.8% | 46% | 49.5%
23 | Cc1c(C(=O)NN2CCCCC2)nn(-c2ccc(Cl)cc2Cl)c1-c1ccc(Cl)cc1 | 81.6% and 88% | 74.5% | 93.7% | 93% | 88.5% | 87% | 91.8% | 90.9%
24 | CC#CC(=O)N1CC[C@@H](n2c(=O)n(-c3ccc(Oc4ccccc4)cc3)c3c(N)ncnc32)C1 [ONO-4059 (GS-4059) hydrochloride] | 91% and 102% | 95.7% | 97.2% | 107% | 91.4% | 95.8% | 91% | 88.9%
25 | CC1=CCC(C(C)(C)O)CC1 (stereo not given) | 102% and 104% | 103% | 101% | 105% | 96.1% | 103% | 103% | 103%
26 | Cc1cccc(C)c1NC(=O)C1CCCCN1C (stereo not given) [Mepivacaine HCl] | 105% and 102% | 111% | 106% | 95.3% | 96.5% | 102% | 108% | 99%
27 | Cc1cc(-c2cc(C)c(NCCCS(=O)(=O)O)c(C)c2)cc(C)c1N | 106% and 93.5% | 105% | 96.3% | 111% | 100% | 108% | 99.9% | 99%
28 | CCOC(=O)c1ccc(C#Cc2ccc3c(c2)C(C)(C)CCS3)nc1 [Tazarotene (Avage)] | 81% and 84.7% | 78.1% | 46.6% | 40.8% | 76.2% | 88.1% | 14.1% | 27.8%
29 | O=C(/C=C/c1ccc(O)c2c1[C@H](C(=O)O)[C@@H](c1ccc(O)c(O)c1)O2)O[C@H](Cc1ccc(O)c(O)c1)C(=O)O [Lithospermic acid] | 96.8% and 101% | 96% | 97.9% | 88.7% | 104% | 99.9% | 88.6% | 97.6%
30 | CC1(C)C2CCC1(C)C(O)C2 (single isomer, unassigned; (-)) [(-)-Borneol] | 103% | 106% | 100% | 109% | 101% | 104% | 109% | 106%
31 | CCn1cc(C(=O)O)c(=O)c2cc(F)c(N3CCNCC3)nc21 [Enoxacin (Penetrex)] | 111% and 106% | 108% | 109% | 111% | 105% | 110% | 112% | 105%
32 | Cn1cc(CNCC2CCN(c3ncc(C(=O)NO)cn3)CC2)c2ccccc21 | 1.34% and 13.5% | 3% | 7.96% | 11.5% | 0.72% | 0.54% | 1.8% | 2.84%
33 | Cc1cc(C(=O)NOCCO)c(Nc2ccc(I)cc2F)n(C)c1=O | 79.1% and 88% | 84.6% | 43.3% | 36.3% | 43.5% | 28.7% | 39.4% | 42.9%
34 | CCCn1/c(=N/C(=O)c2cccc(C(N)=O)c2)[nH]c2ccccc21 [Takinib] | 100% | 96.3% | 98.8% | 103% | 77.8% | 91% | 74.7% | 84.3%
35 | O[C@@H](COc1cccc2ncccc12)CN1CCN([C@@H]2c3ccccc3[C@@H]3[C@H](c4ccccc42)C3(F)F)CC1 | 60.6% and 54.3% | 54.9% | 56.6% | 55.6% | 39.8% | 36.2% | 39.2% | 40.7%
36 | Cc1cc(Cn2cnc3c2CC(C(=O)O)N(C(=O)C(c2ccccc2)c2ccccc2)C3)ccc1N(C)C (stereo not given) | 100% and 97.2% | 99.5% | 102% | 101% | 94.9% | 97.2% | 100% | 117%
37 | NC(=O)c1ccc(N(C(N)=O)c2c(F)cccc2F)nc1-c1ccc(F)cc1F | 97.7% and 97.3% | 94.1% | 94% | 97.5% | 96.1% | 105% | 95.3% | 103%
38 | CCOC(=O)c1ncn2c1CN(C)C(=O)c1cc(F)ccc1-2 [Flumazenil] | 107% and 101% | 108% | 95.9% | 107% | 106% | 101% | 94% | 103%
39 | CC(C)N(CCCCOCC(=O)NS(C)(=O)=O)c1cnc(-c2ccccc2)c(-c2ccccc2)n1 [Selexipag] | 110% and 100% | 100% | 97% | 109% | 97.6% | 98.2% | 96.9% | 109%
40 | CC(C)(N)C(=O)N[C@H](COCc1ccccc1)C(=O)N1CCC2(CC1)CN(S(C)(=O)=O)c1ccccc12 [Ibutamoren mesylate] | 91.5% and 97.4% | 90% | 81.1% | 92% | 80.1% | 89.5% | 82.3% | 78.9%

From the supplement of paper PMC10981050
